Source: paper PMC5540273 (PLoS ONE, 2017)

tested on: PRKD2; details: concentration: 1 μM, replicates: in singlicate; n = 1
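Note: KINOMEscan kinase panel screen.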

Point of comparison: Fc1ccc(-c2ncn(CCCN3CCOCC3)c2-c2cccnc2)cc1 [SB-211743], “%Inh” value 6%. Against it:
- O=c1cc(N2CCOCC2)nc2n(Cc3cccc(F)c3)ccn12 [GSK2297430] — lower, 0%
- CC(C)(C)n1cnc2c(N)ncnc21 [SKF-97359] — higher, 13%
- O=c1cc(N2CCOCC2)nc2n(Cc3cccc(C(F)(F)F)c3)ccn12 [GSK2297543] — lower, 1%
- Cc1cccc(Cn2ccn3c(=O)cc(N4CCOCC4)nc23)c1 [GSK2297542] — higher, 7%
- O=C(NCCNc1ccnc(Nc2ccc(F)cc2)n1)c1cc2ccccc2s1 [GSK1379874] — lower, 0%
- Cn1ccc2ncnc(Oc3ccc(NC(=O)Nc4ccncc4)c(Cl)c3)c21 — lower, 0%
- COc1ccc(COc2cc(-n3cnc4ccccc43)sc2C(N)=O)cc1 [GSK1024304] — higher, 24%
- Cc1ccc(C(=O)NCC(N)=O)cc1-n1c(C)cc(OCc2ccc(F)cc2F)c(Br)c1=O — lower, 0%
- Cc1ccc(NC(=O)c2ccnc(N3CCN(C)CC3)c2)cc1-c1ccc(C(=O)NCC2CC2)cc1 [GW775604] — lower, 2%
- Fc1ccc(-c2nn3c(OCC(F)(F)F)cccc3c2-c2ccncc2)cc1 [GW514784] — higher, 7%
- O=C(NOCC1CC1)c1ccc(F)c(F)c1Nc1ccc(I)cc1Cl — lower, 0%
- O=C(Nc1n[nH]c2cc(-c3cccc(F)c3)ccc12)C1CC1 [SB-735464] — lower, 0%
- COc1ccc(Nc2nccc(N3CCC(NC(=O)Nc4cccc(C(C)=O)c4)C3)n2)cc1 (stereo not drawn) [GSK1379731] — higher, 11%
- N#Cc1ccc(-c2cc(-c3c[nH]nc3-c3ccccn3)ccn2)cc1 [GW693028] — higher, 40%
- COC(=O)Nc1nc2cc(Oc3ccc(NC(=O)Nc4cc(F)ccc4F)cc3)ccc2[nH]1.Cl [GW701424] — lower, 0%
- O=c1cc(N2CCOCC2)nc2n(Cc3cccc4ccccc34)ccn12 [GSK2333389] — lower, 0%
- c1ccc(-c2n[nH]cc2-c2ccnc3ccccc23)nc1 [GW271431] — higher, 14%
- Nc1nccc(-c2c(-c3ccc(F)cc3)ncn2C2CCN(CC(F)(F)F)CC2)n1 [SB-236560] — lower, 0%
- NCC(NC(=O)c1cc(-c2cn[nH]c2)c(-c2ccnc3[nH]ccc23)s1)c1ccccc1.O=C(O)C(F)(F)F.O=C(O)C(F)(F)F (stereo not drawn) [GSK1325775] — higher, 45%
- Cc1c2ccc(N(C)c3ccnc(Nc4cccc(S(N)(=O)=O)c4)n3)cc2nn1Cc1ccccc1.Cl.Cl [GW787226] — lower, 0%
- COc1ccc(S(=O)(=O)NC2CCN(c3cc(C)nc(Nc4cccc(C#N)c4)n3)CC2)cc1.O=C(O)C(F)(F)F [GSK1653539] — higher, 19%

tested on: PRKD3; details: concentration: 1 μM, replicates: in singlicate; n = 1

Point of comparison: CCc1nc(-c2cccc(C)c2)c(-c2ccnc(NCc3ccccc3)c2)s1, “%Inh” value 0%. Against it:
- COc1ccc(Nc2ncc(C#N)c(Nc3ccccc3C(N)=O)n2)cc1N1CCN(C)CC1.Cl [GSK1558669] — higher, 99%
- O=C(Nc1cccc(-c2nn3ncccc3c2-c2ccnc(Nc3cccc(C(F)(F)F)c3)n2)c1)c1c(F)cccc1F [GSK299495] — higher, 14%
- Cc1cccc(-c2nc(Nc3ccc4ncsc4c3)c3ccccc3n2)n1 [GW867588] — higher, 66%
- Cl.Nc1ncnc2occ(-c3ccc(NC(=O)Nc4cc(C(F)(F)F)ccc4F)cc3)c12 [SB-707548] — higher, 29%
- C[C@@H](Oc1cc(-n2cnc3ccc(NC(=O)NC(C)(C)C)cc32)sc1C(N)=O)c1ccccc1Cl [GSK346294] — higher, 24%
- c1ccc(-c2cc(-c3c[nH]nc3-c3ccccn3)ccn2)cc1 [GW576604] — higher, 50%
- Cc1nnc(-c2ccc3occ(-c4ccc(C(C)O)cc4)c3c2)o1 (stereo not drawn) — the same, 0%
- CC(C)Oc1ccc2c(-c3ccnc(Nc4ccc(N5CCN(C)CC5)cc4)n3)cnn2n1 [GW696155] — higher, 100%
- NS(=O)(=O)c1cccc(-c2ccc3ncc(N4CCOCC4)nc3c2)c1 [GSK1535721] — the same, 0%
- Fc1ccc(-c2ncn(CCCN3CCOCC3)c2-c2ccccn2)cc1 [SB-211742] — the same, 0%
- CN(C1=C(c2ccccc2)C(=O)NC1=O)c1ccccc1 [SB-334860] — higher, 25%
- O=C(NCCNc1ccnc(Nc2ccc(F)cc2)n1)Nc1ccccc1F [GSK1379880] — the same, 0%
- O=c1cc(N2CCOCC2)nc2n(Cc3cccc(F)c3)ccn12 [GSK2297430] — the same, 0%
- CC(C)(C)n1cnc2c(N)ncnc21 [SKF-97359] — the same, 0%
- O=c1cc(N2CCOCC2)nc2n(Cc3cccc(C(F)(F)F)c3)ccn12 [GSK2297543] — the same, 0%
- Cc1cccc(Cn2ccn3c(=O)cc(N4CCOCC4)nc23)c1 [GSK2297542] — higher, 24%
- O=C(NCCNc1ccnc(Nc2ccc(F)cc2)n1)c1cc2ccccc2s1 [GSK1379874] — the same, 0%
- Cn1ccc2ncnc(Oc3ccc(NC(=O)Nc4ccncc4)c(Cl)c3)c21 — the same, 0%
- COc1ccc(COc2cc(-n3cnc4ccccc43)sc2C(N)=O)cc1 [GSK1024304] — higher, 3%
- Cc1ccc(C(=O)NCC(N)=O)cc1-n1c(C)cc(OCc2ccc(F)cc2F)c(Br)c1=O — higher, 15%
- Cc1ccc(NC(=O)c2ccnc(N3CCN(C)CC3)c2)cc1-c1ccc(C(=O)NCC2CC2)cc1 [GW775604] — the same, 0%
- Fc1ccc(-c2nn3c(OCC(F)(F)F)cccc3c2-c2ccncc2)cc1 [GW514784] — the same, 0%
- Fc1ccc(-c2ncn(CCCN3CCOCC3)c2-c2cccnc2)cc1 [SB-211743] — the same, 0%
- O=C(NOCC1CC1)c1ccc(F)c(F)c1Nc1ccc(I)cc1Cl — the same, 0%
- O=C(Nc1n[nH]c2cc(-c3cccc(F)c3)ccc12)C1CC1 [SB-735464] — higher, 1%
- COc1ccc(Nc2nccc(N3CCC(NC(=O)Nc4cccc(C(C)=O)c4)C3)n2)cc1 (stereo not drawn) [GSK1379731] — higher, 7%
- N#Cc1ccc(-c2cc(-c3c[nH]nc3-c3ccccn3)ccn2)cc1 [GW693028] — the same, 0%
- COC(=O)Nc1nc2cc(Oc3ccc(NC(=O)Nc4cc(F)ccc4F)cc3)ccc2[nH]1.Cl [GW701424] — higher, 6%
- O=c1cc(N2CCOCC2)nc2n(Cc3cccc4ccccc34)ccn12 [GSK2333389] — higher, 23%
- c1ccc(-c2n[nH]cc2-c2ccnc3ccccc23)nc1 [GW271431] — higher, 38%
- Nc1nccc(-c2c(-c3ccc(F)cc3)ncn2C2CCN(CC(F)(F)F)CC2)n1 [SB-236560] — the same, 0%
- NCC(NC(=O)c1cc(-c2cn[nH]c2)c(-c2ccnc3[nH]ccc23)s1)c1ccccc1.O=C(O)C(F)(F)F.O=C(O)C(F)(F)F (stereo not drawn) [GSK1325775] — higher, 55%
- Cc1c2ccc(N(C)c3ccnc(Nc4cccc(S(N)(=O)=O)c4)n3)cc2nn1Cc1ccccc1.Cl.Cl [GW787226] — the same, 0%
- COc1ccc(S(=O)(=O)NC2CCN(c3cc(C)nc(Nc4cccc(C#N)c4)n3)CC2)cc1.O=C(O)C(F)(F)F [GSK1653539] — higher, 48%
